Reference: PubChem BioAssay (NCI)
Compounds without any hit were thinned out: in the full panel of roughly 83,000, 20% have a hit.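 Single-concentration screen, 48 h exposure, 96-well plates. Endpoint: percent growth. Below 10 = active.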 Activity calls are given as the source filed them.

Tests used:
Assay in all cases: NCI-60 one-dose screen, 48 h (100 = growth as untreated, 0 = no growth, -100 = all killed)
Conditions in all cases: 10 µM unless noted
HCT-15 colon = system: HCT-15 colon
HT29 colon = system: HT29 colon
SNB-75 CNS = system: SNB-75 CNS
SNB-19 CNS = system: SNB-19 CNS
U251 CNS = system: U251 CNS
SK-MEL-5 melanoma = system: SK-MEL-5 melanoma
UACC-62 melanoma = system: UACC-62 melanoma
LOX IMVI melanoma = system: LOX IMVI melanoma
SK-MEL-28 melanoma = system: SK-MEL-28 melanoma

Measured: growth

Nc1ccc(-c2cc3c(NCc4ccccc4)ncnc3s2)cc1
inactive: HCT-15 colon 82.2% | HT29 colon 103% | SNB-75 CNS 89.2% | SNB-19 CNS 73.6% | U251 CNS 82.4% | SK-MEL-5 melanoma 55.7% | UACC-62 melanoma 71.8% | LOX IMVI melanoma 84.2% | SK-MEL-28 melanoma 92.3%

CCCCC/C(C=C(C#N)C#N)=C/c1ccccc1
active: LOX IMVI melanoma 2.03%
inactive: HCT-15 colon 47% | HT29 colon 37% | SNB-75 CNS 96.6% | SNB-19 CNS 67.1% | U251 CNS 34.2% | SK-MEL-5 melanoma 71% | UACC-62 melanoma 48.9% | SK-MEL-28 melanoma 84%

CCn1c(Cc2ccccc2Nc2c(Cl)cccc2Cl)nnc1SCC(=O)NN1C(=O)/C(=C/c2cc(OC)c(O)c(OC)c2)SC1=S
active: SNB-75 CNS 2.65%
inactive: HCT-15 colon 50.4% | HT29 colon 25.5% | SNB-19 CNS 41.9% | U251 CNS 31.5% | SK-MEL-5 melanoma 26.1% | UACC-62 melanoma 33.2% | LOX IMVI melanoma 26.8% | SK-MEL-28 melanoma 45.7%

COCCNc1ccc2c3c(cccc13)C(=O)N(CCN(C)C)C2=O
inactive: HCT-15 colon 20% | HT29 colon 10.4% | SNB-75 CNS 47.7% | SNB-19 CNS 22.4% | U251 CNS 28.1% | SK-MEL-28 melanoma 37.5%
active: SK-MEL-5 melanoma -33.5% | UACC-62 melanoma 3.48% | LOX IMVI melanoma 2.86%

O=C(O)c1ccc(NC(=O)c2ccc(-c3cccc([N+](=O)[O-])c3)o2)cc1
inactive: HCT-15 colon 99.2% | HT29 colon 104% | SNB-75 CNS 88% | SNB-19 CNS 92% | U251 CNS 96.8% | SK-MEL-5 melanoma 101% | UACC-62 melanoma 98.4% | LOX IMVI melanoma 95.3% | SK-MEL-28 melanoma 107%

COc1ccc(C(=O)COc2cccc(/C=C3\CSc4ccccc4C3=O)c2)cc1
active: HCT-15 colon -54.1% | HT29 colon -88.2% | U251 CNS -86.7% | SK-MEL-5 melanoma -75.8% | UACC-62 melanoma -72% | LOX IMVI melanoma -100% | SK-MEL-28 melanoma -62.3%
inactive: SNB-75 CNS 91.6% | SNB-19 CNS 63.6%

OC(COc1cccc2ccccc12)CN1CCN(c2ccccc2Cl)CC1 (stereo not drawn)
inactive: HCT-15 colon 99% | HT29 colon 85.7% | SNB-75 CNS 86.7% | SNB-19 CNS 83.4% | U251 CNS 97.8% | SK-MEL-5 melanoma 90.7% | UACC-62 melanoma 93.9% | LOX IMVI melanoma 92.6% | SK-MEL-28 melanoma 112%

CC(C)(C)c1cc(C(C)(C)C)cc(S(=O)(=O)Nc2cc3ccccc3cc2C(=O)NCCN)c1
active: HT29 colon -43.7% | U251 CNS -21.8% | LOX IMVI melanoma -77.8% | SK-MEL-28 melanoma -44.9%
inactive: HCT-15 colon 38.8% | SNB-75 CNS 63.4% | SNB-19 CNS 68.9% | SK-MEL-5 melanoma 81.1% | UACC-62 melanoma 55%

O=C1c2cccc3cccc(c23)C(=O)N1CCCCCN1CCN(CCCCCOc2ccc(-c3nc4ccc(N5CCOCC5)cc4[nH]3)cc2)CC1
inactive: HCT-15 colon 80.4% | HT29 colon 44.3% | SNB-75 CNS 112% | SNB-19 CNS 129% | U251 CNS 99.6% | SK-MEL-5 melanoma 96.7% | UACC-62 melanoma 75% | LOX IMVI melanoma 56.4% | SK-MEL-28 melanoma 95.7%

COc1ccc(C(=O)COc2ccc(/C=C3\Oc4ccc(OC)cc4C3=O)cc2)cc1
inactive: HCT-15 colon 102% | HT29 colon 110% | SNB-75 CNS 101% | SNB-19 CNS 92.7% | U251 CNS 93% | SK-MEL-5 melanoma 97.5% | UACC-62 melanoma 90.1% | LOX IMVI melanoma 77.3% | SK-MEL-28 melanoma 137%

COc1ccc2[nH]cc(-c3noc(C(=O)c4cn(C)c5ccc(F)cc45)n3)c2c1
inactive: HCT-15 colon 94.4% | HT29 colon 109% | SNB-75 CNS 74.6% | SNB-19 CNS 96% | U251 CNS 101% | SK-MEL-5 melanoma 92.5% | UACC-62 melanoma 88.2% | LOX IMVI melanoma 93.2% | SK-MEL-28 melanoma 105%

CCCc1cc(=O)n2c(C(=O)Nc3ccc(F)cc3)c(C(=O)Nc3ccc(F)cc3)sc2n1
inactive: HCT-15 colon 83% [30 µM] | HT29 colon 53.8% [30 µM] | SNB-19 CNS 48.4% [30 µM] | U251 CNS 41.6% [30 µM] | SK-MEL-5 melanoma 82.8% [30 µM] | UACC-62 melanoma 84% [30 µM] | LOX IMVI melanoma 65.1% [30 µM] | SK-MEL-28 melanoma 77.7% [30 µM]
active: SNB-75 CNS -15.9% [30 µM]

Cc1[nH]c(-c2ccc3cc[nH]c3c2)c2c1C(=O)CCCC2
inactive: HCT-15 colon 30.6% | HT29 colon 27.4% | SNB-19 CNS 53.1% | U251 CNS 48.5% | SK-MEL-5 melanoma 49.6% | UACC-62 melanoma 24.8% | LOX IMVI melanoma 16.2% | SK-MEL-28 melanoma 66.2%
active: SNB-75 CNS 6.65%

COC(=O)c1ccc2oc(NC(=O)c3ccc(Nc4ccc([N+](=O)[O-])cc4C)c([N+](=O)[O-])c3)nc2c1
inactive: HCT-15 colon 104% | HT29 colon 96.8% | SNB-75 CNS 97.5% | SNB-19 CNS 99% | U251 CNS 101% | SK-MEL-5 melanoma 93.6% | UACC-62 melanoma 100% | LOX IMVI melanoma 99.7% | SK-MEL-28 melanoma 108%

CCCc1cc(=O)n2c(C(=O)Nc3cccc(C(=O)OCC)c3)c(C(=O)Nc3ccc(F)cc3)sc2n1
inactive: HCT-15 colon 66.4% [30 µM] | HT29 colon 67.5% [30 µM] | SNB-75 CNS 25.6% [30 µM] | SNB-19 CNS 43.8% [30 µM] | U251 CNS 13.2% [30 µM] | SK-MEL-5 melanoma 66.6% [30 µM] | UACC-62 melanoma 104% [30 µM] | LOX IMVI melanoma 46.8% [30 µM] | SK-MEL-28 melanoma 88.3% [30 µM]

COc1ccc(-n2nc(C)c3c(Oc4ccc(NC(=O)Nc5c(Cl)cccc5Cl)cc4)ncnc32)cc1
inactive: HCT-15 colon 105% | HT29 colon 107% | SNB-75 CNS 93.6% | SNB-19 CNS 98.5% | U251 CNS 96.9% | SK-MEL-5 melanoma 99.9% | UACC-62 melanoma 98.4% | LOX IMVI melanoma 100% | SK-MEL-28 melanoma 106%

CN(C)CCN1C(=O)c2cccc3c(N)ccc(c23)C1=O
inactive: HCT-15 colon 23.2% | HT29 colon 13.5% | SNB-75 CNS 56.9% | SNB-19 CNS 27.3% | U251 CNS 22.5% | UACC-62 melanoma 33.1% | SK-MEL-28 melanoma 71.2%
active: SK-MEL-5 melanoma -21.8% | LOX IMVI melanoma 5.28%

O=C(NCCN1CCOCC1)Nc1ccc(-c2cc3c(Nc4ccc(Oc5cccc(C(F)(F)F)c5)c(Cl)c4)ncnc3s2)cc1
inactive: SNB-19 CNS 43.1%
active: HCT-15 colon -56.2% | HT29 colon -69.2% | SNB-75 CNS -48.4% | U251 CNS 0.383% | SK-MEL-5 melanoma -90.9% | UACC-62 melanoma -40.3% | LOX IMVI melanoma -86.6% | SK-MEL-28 melanoma -49.8%

C#CCOc1ccc2ncnc(Nc3cccc(CNC(=O)CCl)c3)c2c1
inactive: HCT-15 colon 45.2% [8.25 µM] | HT29 colon 35% [8.25 µM] | SNB-75 CNS 15.5% [8.25 µM] | SNB-19 CNS 60.7% [8.25 µM] | U251 CNS 10.1% [8.25 µM] | SK-MEL-5 melanoma 14.5% [8.25 µM] | UACC-62 melanoma 40.3% [8.25 µM] | LOX IMVI melanoma 53.9% [8.25 µM] | SK-MEL-28 melanoma 69% [8.25 µM]

O=C(Nc1cccc2[nH]c(C(F)(F)F)nc12)c1ccc(-n2cnnn2)cc1
inactive: HCT-15 colon 99.1% | HT29 colon 111% | SNB-75 CNS 100% | SNB-19 CNS 94% | U251 CNS 94.4% | SK-MEL-5 melanoma 87.2% | UACC-62 melanoma 34.3% | LOX IMVI melanoma 102% | SK-MEL-28 melanoma 120%

O=C(Cc1ccccc1Nc1c(Cl)cccc1Cl)NN1C(=O)/C(=C/c2ccc(Br)cc2)SC1=S
inactive: HCT-15 colon 104% | HT29 colon 109% | SNB-75 CNS 86.4% | SNB-19 CNS 105% | U251 CNS 102% | SK-MEL-5 melanoma 98.6% | UACC-62 melanoma 101% | LOX IMVI melanoma 97.5% | SK-MEL-28 melanoma 105%

C#Cc1cccc(NC(=O)c2ccccc2NC(=O)C=C)c1
inactive: HCT-15 colon 104% [8.25 µM] | HT29 colon 109% [8.25 µM] | SNB-75 CNS 75% [8.25 µM] | SNB-19 CNS 94.1% [8.25 µM] | U251 CNS 100% [8.25 µM] | SK-MEL-5 melanoma 99.5% [8.25 µM] | UACC-62 melanoma 104% [8.25 µM] | LOX IMVI melanoma 97.4% [8.25 µM] | SK-MEL-28 melanoma 109% [8.25 µM]

C(=C\c1nccc2c1[nH]c1ccccc12)/c1ccccc1
inactive: HCT-15 colon 18.7% | SNB-19 CNS 35% | U251 CNS 15.1% | UACC-62 melanoma 39.3% | LOX IMVI melanoma 25.5% | SK-MEL-28 melanoma 49.6%
active: HT29 colon 1.31% | SNB-75 CNS -20.1% | SK-MEL-5 melanoma 2.59%

CCOC(=O)c1c(CN2CCN(C)CC2)nc2ccc(Cl)cc2c1-c1ccccc1
active: SK-MEL-28 melanoma -22.6%
inactive: HCT-15 colon 62.9% | HT29 colon 18% | SNB-75 CNS 58.6% | SNB-19 CNS 86.8% | U251 CNS 64.4% | SK-MEL-5 melanoma 18.3% | UACC-62 melanoma 86.3% | LOX IMVI melanoma 54.4%

Cc1ccccc1COc1ccc(-c2ccnn2-c2ccc(Cl)cc2)cc1
inactive: HCT-15 colon 39.9% | HT29 colon 17.6% | SNB-75 CNS 60.7% | SNB-19 CNS 62% | U251 CNS 46% | SK-MEL-5 melanoma 66.6% | UACC-62 melanoma 60.7% | LOX IMVI melanoma 64.3% | SK-MEL-28 melanoma 69.4%

Cc1ccccc1COc1ccc(-c2onc(C)c2-c2ccc(Cl)cc2)cc1
inactive: HCT-15 colon 37.6% | HT29 colon 16.9% | SNB-75 CNS 52.9% | SNB-19 CNS 55.5% | U251 CNS 41.3% | SK-MEL-5 melanoma 73.4% | UACC-62 melanoma 48.5% | LOX IMVI melanoma 68% | SK-MEL-28 melanoma 70.5%

COc1nc2c(c(=O)n1C)CN(Cc1ccccc1)C=N2
inactive: HCT-15 colon 105% | HT29 colon 109% | SNB-75 CNS 78% | SNB-19 CNS 91.1% | U251 CNS 115% | SK-MEL-5 melanoma 111% | UACC-62 melanoma 116% | LOX IMVI melanoma 98.1% | SK-MEL-28 melanoma 108%
